# PubChem BioAssay (Tox21)
# Values without a mark were called inactive. Inconclusive results are not listed. Entries that show only a call come without a potency. Calls of active or inactive are those of the source. Unless noted, calls follow the shape of the full dose curve.
# Columns and labels:
# [1] = Nuclear factor erythroid 2-related factor 2/antioxidant responsive element (Nrf2/ARE) small molecule agonists: qHTS cell viability counter screen in human keratinocytes (AID 1919968; active = well fitted curve in the direction sought with a large enough effect in the repeat runs; an effect the other way counts as inactive or inconclusive; also: nearly all actives have a fitted effect of over 55% in size; also: potency is read from the fitted curve at half-maximal effect)
# Procedure, shortened: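 KeratinoSens HaCaT cells, 1,500/well, preincubated 5 h, then exposed to compounds in DMSO for 23 h at 37 C/5% CO2. Viability read as CellTiter-Fluor fluorescence after 1 h, in the same wells as the ARE-luciferase read.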
# [2] = Nuclear factor erythroid 2-related factor 2/antioxidant responsive element (Nrf2/ARE) small molecule agonists: luciferase reporter gene qHTS assay in human keratinocytes (AID 1919969); also: nearly all actives have a fitted effect of over 35% in size; also: potency is read from the fitted curve at half-maximal effect
# [3] = target: Gonadotropin-releasing hormone receptor (Homo sapiens) (UniProt P30968); test: Human gonadotropin-releasing hormone receptor (GnRHR) small molecule agonists, calcium flux assay in GnRHR-HEK293 cells (AID 1920063); also: nearly all actives have a fitted effect of over 35% in size
# Procedure, shortened: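 HEK293 cells stably expressing human GnRHR were dye-loaded for 1 h at 37 C. Compound was added in agonist mode and fluorescence (Ex/Em 480/540) recorded kinetically for 3 min. Fifteen concentrations, triplicates.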
# [4] = target: KiSS-1 receptor (Homo sapiens) (UniProt Q969F8); test: Human kisspeptin (KISS1R) small molecule agonists, calcium flux assay in KISS1R-HEK293 cells (AID 1920064; active = well fitted curve in the direction sought with a large enough effect in the repeat runs; an effect the other way counts as inactive or inconclusive)
# Procedure, shortened: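 HEK293 cells stably expressing human KISS1R were loaded with calcium dye for 1 h at 37 C, then given compound; fluorescence (Ex/Em 480/540) was read kinetically for 3 min. Fifteen concentrations, triplicate.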
# [5] = p53 small molecule agonists, cell-based qHTS assay with rat liver microsomes (AID 1963578)
# Procedure, shortened: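 Metabolic activation by rat liver microsomes and NADPH, each 0.5 mg/mL final, added right after compounds to p53RE-bla reporter cells (4,000/well, plated 5 h earlier). 16 h at 37 C, then LiveBLAzer substrate for 2 h at room temperature in the dark; fluorescence read-out.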
# [6] = p53 small molecule agonists, cell-based qHTS assay with human liver microsomes: qHTS cell viability counter screen (AID 1963579); also: nearly all actives have a fitted effect of over 45% in size
# Procedure, shortened: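 Metabolic activation used human liver microsomes and NADPH, both 0.5 mg/mL final, over 16 hours at 37 C on p53RE-bla cells (4,000/well). Cytotoxicity measured by CellTiter-Glo luminescence, 30 min at room temperature.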
# [7] = p53 small molecule agonists, cell-based qHTS assay with rat liver microsomes: qHTS cell viability counter screen (AID 1963580); also: nearly all actives have a fitted effect of over 45% in size; also: potency is read from the fitted curve at half-maximal effect
# Procedure, shortened: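 Viability is assessed in parallel with the p53 reporter read: HCT-116 p53RE-bla cells receive compounds plus rat microsomes and NADPH (0.5 mg/mL final apiece), incubate 16 h at 37 C, and then CellTiter-Glo luminescence is recorded.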
# [8] = p53 small molecule agonists, cell-based qHTS assay: qHTS cell viability counter screen (AID 1963581); also: nearly all actives have a fitted effect of over 45% in size; also: potency is read from the fitted curve at half-maximal effect
# Procedure, shortened: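 p53RE-bla HCT-116 cells, compounds added 5 h after plating and incubated 16 h at 37 C. Cytotoxicity measured in the same wells as intracellular ATP by CellTiter-Glo luminescence after 30 min at room temperature.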
# [9] = target: 5-hydroxytryptamine receptor 2A (Homo sapiens) (UniProt P28223); test: 5-hydroxytryptamine receptor 2A (HTR2A) small molecule antagonists, cell-based qHTS assay (AID 1963586); also: nearly all actives have a fitted effect of over 45% in size
# Procedure, shortened: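 Antagonist-mode intracellular calcium assay: DOI (4 nM) added after 5 min compound pre-incubation at room temperature to dye-loaded HTR2A-CHO cells. Fluorescence followed for 3 min, sampled every second.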
# [10] = target: Muscarinic acetylcholine receptor M1 (Homo sapiens) (UniProt P11229); test: Cholinergic receptor muscarinic 1 (CHRM1) small molecule antagonists, cell-based qHTS assay (AID 1963588); also: nearly all actives have a fitted effect of over 40% in size
# Procedure, shortened: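 CHRM1-CHO calcium-flux assay, antagonist mode. Cells were seeded 18 h, dye-loaded 1 h at 37 C and given compound for 5 min at RT, then acetylcholine was added at 50nM. FDSS fluorescence was read 3 min; 15 concentrations, three runs.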
# [11] = target: Muscarinic acetylcholine receptor M1 (Homo sapiens) (UniProt P11229); test: Cholinergic receptor muscarinic 1 (CHRM1) small molecule agonists, cell-based qHTS assay (AID 1963589); also: nearly all actives have a fitted effect of over 35% in size
# Procedure, shortened: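 CHO cells stably expressing human CHRM1 were loaded with calcium dye for 1 h at 37 C, then compound was added in agonist mode. Intracellular calcium fluorescence was followed kinetically at 1 s intervals. Fifteen concentrations were tested in three independent runs.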
# [12] = cAMP Responsive Elements (CRE) small molecule agonists, cell-based qHTS assay (AID 1963590)
# Procedure, shortened: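 CRE-bla HEK 293T cells, 2,000/well in DMEM with 10% dialyzed FBS and 25 mM HEPES, pre-incubated 18 h at 37 C, then exposed to compound 3 h at 37 C. Beta-lactamase reporter read with LiveBLAzer B/G FRET substrate after 2 h at room temperature.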
# [13] = cAMP Responsive Elements (CRE) small molecule antagonists, cell-based qHTS assay (AID 1963591; active = well fitted inhibition curve with a large enough effect in the signal ratio in the repeat runs, not every such curve was filed as active; the % refers to the signal ratio)
# Procedure, shortened: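 CRE-bla HEK293T cells plated 18 h, then given compound plus NKH477 at 0.25 uM final for 3 h at 37C. Beta-lactamase reporter read with LiveBLAzer B/G FRET substrate after 2 h at room temperature.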
# [14] = target: D(2) dopamine receptor (Homo sapiens) (UniProt P14416); test: Dopamine D2 receptor (DRD2) small molecule agonists, cell-based qHTS assay (AID 1963594); also: nearly all actives have a fitted effect of over 35% in size
# Procedure, shortened: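 HEK293 cells stably expressing human DRD2, pre-treated with PDE inhibitor Ro20-1724 (0.1 mM final) and compound 10 min at room temperature, then stimulated with NKH477 (200nM […]) for 30 min. cAMP read by HTRF (665/620 nm).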
# [15] = target: D(2) dopamine receptor (Homo sapiens) (UniProt P14416); test: Dopamine D2 receptor (DRD2) small molecule antagonists, cell-based qHTS assay (AID 1963595; active = well fitted inhibition curve with a large enough effect in the signal ratio in the repeat runs, with a control signal flat; the % refers to the signal ratio)
# Procedure, shortened: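 Human DRD2 antagonist qHTS measuring cAMP by HTRF. The cells are exposed to compound for 10 min, then to NKH477 (200 nM) and quinpirole (12 nM) for 30 min at RT, with Ro20-1724 (0.1 mM) present throughout.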
# [16] = G protein-coupled receptor (GPCR) small molecule agonists, calcium flux assay: HEK293 wild type cell line counter screen (AID 1920065)
# Procedure, shortened: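 Wild-type HEK293 cells plated 18 h, loaded with calcium dye 1 h at 37 C, then compounds added in agonist mode (ATP as positive control). Kinetic fluorescence Ex/Em 480/540 recorded 3 min at 1 sec intervals; 15 concentrations, triplicate.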
# [17] = target: Beta-2 adrenergic receptor (Homo sapiens) (UniProt P07550); test: Adrenergic beta2 receptor (ADRB2) small molecule antagonists, cell-based qHTS assay (AID 1963592); also: nearly all actives have a fitted effect of over 50% in size; also: potency is read from the fitted curve at half-maximal effect; as to activity change, negative = inhibition: series mostly up to about 92 µM
# Procedure, shortened: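 Cells (CHO, stable ADRB2 overexpression) incubated 18-20hr at 37C; compounds added from DMSO; agonist mix (1nM isoproterenol, 100uM IBMX, 25uM Ro-20-1724) added; 0.5hr RT; d2-cAMP and anti-cAMP-cryptate added; 1hr RT; 665/615 nm read.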
# [18] = target: Beta-2 adrenergic receptor (Homo sapiens) (UniProt P07550); test: Adrenergic beta2 receptor (ADRB2) small molecule agonists, cell-based qHTS assay (AID 1963593);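 also: CHO cells stably overexpressing human ADRB2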
# Procedure, shortened: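 CHO cells stably over-expressing ADRB2 were plated overnight at 37C, then dosed with compounds plus a stimulation mix containing 100uM IBMX and 25uM Ro-20-1724 for 0.5hr at room temperature. cAMP was measured by HTRF competition, 1hr.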
# [19] = p53 small molecule agonists, cell-based qHTS assay (AID 1963582; active = well fitted activation curve with a large enough effect in the signal ratio in the repeat runs, not every such curve was filed as active; the % refers to the signal ratio)
# Procedure, shortened: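 p53RE-bla reporter cells, compounds added in DMSO after 5 h plating, incubated 16 h at 37 C. Beta-lactamase read via 2 h room-temperature LiveBLAzer B/G FRET substrate, fluorescence intensity.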
# [20] = target: 5-hydroxytryptamine receptor 2A (Homo sapiens) (UniProt P28223); test: 5-hydroxytryptamine receptor 2A (HTR2A) small molecule agonists, cell-based qHTS assay (AID 1963587); also: nearly all actives have a fitted effect of over 30% in size
# Procedure, shortened: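 CHO cells stably expressing human HTR2A, plated 18 h, loaded with calcium dye 1 h at 37 C. Agonist mode: compounds added and intracellular calcium fluorescence recorded kinetically for 2 min at 1 sec intervals.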
# 5-hydroxytryptamine receptor 2A (Homo sapiens), sequence (P28223 whole entry, looked up): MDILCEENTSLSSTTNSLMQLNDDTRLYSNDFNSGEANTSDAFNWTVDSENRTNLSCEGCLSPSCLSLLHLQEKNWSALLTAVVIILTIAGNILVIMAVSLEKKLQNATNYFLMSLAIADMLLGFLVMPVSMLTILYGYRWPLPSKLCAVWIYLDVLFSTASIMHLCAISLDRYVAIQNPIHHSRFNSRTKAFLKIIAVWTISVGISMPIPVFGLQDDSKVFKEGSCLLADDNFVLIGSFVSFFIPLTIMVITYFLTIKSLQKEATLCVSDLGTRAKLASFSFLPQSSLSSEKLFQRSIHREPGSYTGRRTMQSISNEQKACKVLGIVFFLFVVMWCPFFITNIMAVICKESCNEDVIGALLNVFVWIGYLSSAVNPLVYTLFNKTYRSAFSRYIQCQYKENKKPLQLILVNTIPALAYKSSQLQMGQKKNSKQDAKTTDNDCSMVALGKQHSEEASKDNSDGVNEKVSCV
# Beta-2 adrenergic receptor (Homo sapiens), sequence (P07550 whole entry, looked up): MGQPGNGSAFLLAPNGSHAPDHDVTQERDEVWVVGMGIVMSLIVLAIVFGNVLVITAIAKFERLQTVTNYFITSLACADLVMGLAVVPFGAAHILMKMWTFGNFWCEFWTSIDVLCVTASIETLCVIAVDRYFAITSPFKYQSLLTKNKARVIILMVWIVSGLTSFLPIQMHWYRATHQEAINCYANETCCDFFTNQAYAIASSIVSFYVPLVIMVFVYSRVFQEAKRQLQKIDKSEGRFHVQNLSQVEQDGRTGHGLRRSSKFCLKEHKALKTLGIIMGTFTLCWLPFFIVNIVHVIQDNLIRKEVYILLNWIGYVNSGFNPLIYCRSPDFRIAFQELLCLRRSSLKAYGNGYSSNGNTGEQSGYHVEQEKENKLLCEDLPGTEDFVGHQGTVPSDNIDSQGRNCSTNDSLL
# KiSS-1 receptor (Homo sapiens), sequence (Q969F8 whole entry, looked up): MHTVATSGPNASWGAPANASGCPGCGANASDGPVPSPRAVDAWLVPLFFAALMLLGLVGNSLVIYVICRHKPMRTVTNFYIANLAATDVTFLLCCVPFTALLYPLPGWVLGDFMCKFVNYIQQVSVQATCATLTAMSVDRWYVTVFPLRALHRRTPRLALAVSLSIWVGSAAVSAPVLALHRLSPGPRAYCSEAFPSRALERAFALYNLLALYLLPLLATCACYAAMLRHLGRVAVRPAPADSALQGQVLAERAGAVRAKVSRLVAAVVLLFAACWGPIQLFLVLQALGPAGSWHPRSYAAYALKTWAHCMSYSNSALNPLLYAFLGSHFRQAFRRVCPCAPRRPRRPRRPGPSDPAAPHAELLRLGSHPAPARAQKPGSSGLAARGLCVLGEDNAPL
# Gonadotropin-releasing hormone receptor (Homo sapiens), sequence (P30968 whole entry, looked up): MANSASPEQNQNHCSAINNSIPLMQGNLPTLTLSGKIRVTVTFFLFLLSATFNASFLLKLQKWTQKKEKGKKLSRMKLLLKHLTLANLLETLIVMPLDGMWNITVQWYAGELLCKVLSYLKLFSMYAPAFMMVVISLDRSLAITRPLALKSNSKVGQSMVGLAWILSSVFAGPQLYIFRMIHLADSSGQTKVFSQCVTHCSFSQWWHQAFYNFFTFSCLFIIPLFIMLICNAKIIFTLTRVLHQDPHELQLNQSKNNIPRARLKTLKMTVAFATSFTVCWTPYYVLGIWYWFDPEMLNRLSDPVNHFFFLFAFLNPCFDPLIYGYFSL
# Muscarinic acetylcholine receptor M1 (Homo sapiens), sequence (P11229 whole entry, looked up): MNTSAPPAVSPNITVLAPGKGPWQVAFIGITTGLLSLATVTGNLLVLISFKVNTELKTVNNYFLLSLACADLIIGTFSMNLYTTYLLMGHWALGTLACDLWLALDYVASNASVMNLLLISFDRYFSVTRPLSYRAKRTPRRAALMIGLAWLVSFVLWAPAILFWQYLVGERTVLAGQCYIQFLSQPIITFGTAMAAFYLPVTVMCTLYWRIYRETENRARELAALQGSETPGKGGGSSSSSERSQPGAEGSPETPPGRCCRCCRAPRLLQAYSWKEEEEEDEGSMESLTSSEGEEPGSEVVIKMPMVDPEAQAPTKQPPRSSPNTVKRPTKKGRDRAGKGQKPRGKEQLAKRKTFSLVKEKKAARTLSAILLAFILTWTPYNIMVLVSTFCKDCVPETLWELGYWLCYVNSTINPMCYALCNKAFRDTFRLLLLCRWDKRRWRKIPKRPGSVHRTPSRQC
# D(2) dopamine receptor (Homo sapiens), sequence (P14416 whole entry, looked up): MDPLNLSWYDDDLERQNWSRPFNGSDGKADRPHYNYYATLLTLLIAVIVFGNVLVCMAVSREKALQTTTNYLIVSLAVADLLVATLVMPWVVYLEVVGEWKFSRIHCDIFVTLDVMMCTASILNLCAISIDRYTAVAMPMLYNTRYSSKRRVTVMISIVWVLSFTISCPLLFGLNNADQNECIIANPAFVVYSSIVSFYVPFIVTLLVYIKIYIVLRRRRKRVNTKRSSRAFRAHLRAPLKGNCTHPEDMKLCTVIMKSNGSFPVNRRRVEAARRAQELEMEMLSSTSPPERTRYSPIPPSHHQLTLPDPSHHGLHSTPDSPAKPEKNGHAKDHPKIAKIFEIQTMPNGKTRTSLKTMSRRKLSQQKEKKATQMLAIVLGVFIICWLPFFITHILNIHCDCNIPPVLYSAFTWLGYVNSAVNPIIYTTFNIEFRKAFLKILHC
smiles,measurement,setting,value
CCCCCCCCCCCCCCCCN(C)C,"activity change, negative = cytotoxicity",[1],3.36% [at 8.39 µM]
same,"activity, positive = activation",[2],-0.511% [at 8.39 µM]
same,activity change,[3],"-0.722% [at 5.22 µM, active compounds read high]"
same,activation,[4],5.47% [at 6.97 µM]
same,activation,[5],-0.0918% [at 5.99 µM]
same,"activity change, negative = cytotoxicity",[6],-6.23% [at 5.99 µM]
same,"activity change, negative = cytotoxicity",[7],1.34% [at 5.99 µM]
same,"activity change, negative = cytotoxicity",[8],8.26% [at 5.99 µM]
same,"activity, negative = inhibition",[9],-3.75% [at 5.62 µM]
same,"activity, negative = inhibition",[10],5.3% [at 5.58 µM]
same,activation,[11],0.295% [at 6.97 µM]
same,activation,[12],-1.13% [at 8.39 µM]
same,"activity change, negative = inhibition",[13],1.36% [at 8.39 µM]
same,activation,[14],-3.52% [at 8.39 µM]
same,"activity change, negative = inhibition",[15],-3.89% [at 8.38 µM]
O=C(O)CCc1nc(-c2ccccc2)c(-c2ccccc2)o1,Potency,[1],inactive
same,Potency,[2],inactive
same,Potency,[3],inactive
same,Potency,[4],inactive
same,Potency,[16],inactive
same,Potency,[17],inactive
same,Potency,[18],inactive
same,Potency,[14],inactive
same,Potency,[15],inactive
C=C(C)C(=O)OCCOC1CC2CC1C1C=CCC21 (configuration not stated),Potency,[1],inactive
same,Potency,[2],inactive
same,Potency,[3],inactive
same,Potency,[4],inactive
same,Potency,[5],inactive
same,Potency,[6],inactive
same,Potency,[7],inactive
same,Potency,[8],inactive
same,Potency,[19],inactive
same,Potency,[20],inactive
same,Potency,[10],inactive
same,Potency,[11],inactive
same,Potency,[12],inactive
same,Potency,[17],inactive
same,Potency,[18],inactive
same,Potency,[14],inactive
same,Potency,[15],inactive
CC(=O)c1ccc(C)cc1,Potency,[1],inactive
same,Potency,[2],inactive
same,Potency,[3],inactive
same,Potency,[4],inactive
same,Potency,[6],inactive
same,Potency,[7],inactive
same,Potency,[8],inactive
same,Potency,[9],inactive
same,Potency,[20],inactive
same,Potency,[11],inactive
same,Potency,[12],inactive
same,Potency,[13],inactive
same,Potency,[17],inactive
same,Potency,[14],inactive
same,Potency,[15],inactive
COCc1nnc(-c2ccc[n+]([O-])c2)n1-c1c(Cl)c(Cl)cc2[nH]c(=O)c(=O)[nH]c12,Potency,[1],inactive
same,Potency,[2],inactive
same,Potency,[3],inactive
same,Potency,[4],inactive
same,Potency,[6],inactive
same,Potency,[7],inactive
same,Potency,[8],inactive
same,Potency,[9],inactive
same,Potency,[20],inactive
same,Potency,[10],inactive
same,Potency,[12],inactive
same,Potency,[13],inactive
same,Potency,[17],inactive
same,Potency,[18],inactive
same,Potency,[14],inactive
same,Potency,[15],inactive
O=C(Nc1ccc(Cl)c(Cl)c1)c1cc(Cl)cc(Cl)c1O,Potency,[1],3.44 µM (active)
same,Potency,[2],27.3 µM (active)
same,Potency,[3],inactive
same,Potency,[4],inactive
same,Potency,[5],inactive
same,Potency,[7],40.8 µM (active)
same,Potency,[8],4.08 µM (active)
same,Potency,[17],24.3 µM (active)
same,Potency,[14],inactive
CCN1CCC[C@H]1CNC(=O)c1c(OC)ccc(Br)c1OC,Potency,[1],inactive
same,Potency,[2],inactive
same,Potency,[3],inactive
same,Potency,[4],inactive
same,Potency,[6],inactive
same,Potency,[7],inactive
same,Potency,[8],inactive
same,Potency,[9],inactive
same,Potency,[10],inactive
same,Potency,[11],inactive
same,Potency,[17],inactive
same,Potency,[18],inactive
CCCCCCCCS(=O)(=O)O,Potency,[1],inactive
same,Potency,[2],inactive
same,Potency,[3],inactive
same,Potency,[4],inactive
same,Potency,[6],inactive
same,Potency,[7],inactive
same,Potency,[8],inactive
same,Potency,[9],inactive
same,Potency,[20],inactive
same,Potency,[10],inactive
same,Potency,[11],inactive
same,Potency,[12],inactive
same,Potency,[13],inactive
same,Potency,[17],inactive
same,Potency,[14],inactive
same,Potency,[15],inactive
c1ccccc1,Potency,[1],inactive
same,Potency,[2],inactive
same,Potency,[3],inactive
same,Potency,[4],inactive
same,Potency,[16],inactive
same,Potency,[9],inactive
same,Potency,[20],inactive
same,Potency,[10],inactive
same,Potency,[12],inactive
same,Potency,[13],inactive
same,Potency,[17],inactive
same,Potency,[14],inactive
same,Potency,[15],inactive
